Compound activity: PubChem BioAssay, National Center for Advancing Translational Sciences (NCATS)
An excerpt weighted towards active compounds, which were near 9.5% of everything screened.
Pf growth 48h = P. falciparum growth inhibition at 48 hours (one generation); hit rate 5.9% among 310,000; P. falciparum luciferase growth in erythrocytes, 48 h; Potency, µM (doses to about 28.7 µM), for the others: at the top dose activity change, negative = inhibition, usual class: inhibitors; active = well fitted inhibition curve with a large enough effect; inconclusive = small, poorly fitted or top-dose-only effect, or another doubt; inactive = no such curve, though single readings can be large or run the other way; note: % is set by controls: 0 for no effect and ±100 for the full control effect
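Parasite viability was followed by luminescence of a genomically integrated firefly luciferase. Cultures held 0.1% parasitemia at 2% hematocrit (final), incubated under 5% CO2 at 37 C.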
Pf growth 96h = P. falciparum growth inhibition at 96 hours; Potency, µM (titrated, usually from 28.7 µM), without a hit: top-dose activity change, negative = inhibition, hits mostly inhibitors; P. falciparum luciferase reporter growth, 96 h; hit rate 6.9% among 320,000; active = well fitted inhibition curve with a large enough effect; inconclusive = small, poorly fitted or top-dose-only effect, or another doubt; inactive = no such curve, though single readings can be large or run the other way; note: % is set by controls: 0 for no effect and ±100 for the full control effect
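Cell-based qHTS: luciferase-tagged P. falciparum in erythrocytes (2% hematocrit, 0.05% parasitemia final) incubated with compounds for 96 hours, 37 C, 5% CO2; luciferase detection reagent then added and luminescence measured.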
NS1 inh = inhibitors of influenza NS1 protein function; hit rate 0.4% among 270,000; Potency, µM (series often up to 46.1 µM), without a hit: top-dose activity, positive = more growth; AID 2326; note: actives are rising curves; nearly all actives have a fitted effect of over 50% in size
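S. cerevisiae expressing influenza A NS1, grown in glucose, washed, then diluted 1:100 into pH 6.0 -URA galactose medium with 23 nl compound. Growth recovery read as OD600; NS1-free strain serves as control.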
RE007 growth inh = less growth of the S. pombe RE007 Vpr strain; hit rate 0.21% among 360,000; AID 651644; Potency, µM (highest dose often 92.2 µM), for the others: at the top dose activity change, negative = less growth, usual class: inhibitors; S. pombe RE007 Vpr strain, BacTiter-Glo ATP luminescence, 24 h; active = well fitted falling curve with a large enough effect; inconclusive = small, poorly fitted or top-dose-only effect; inactive = no such curve, though single readings can be large or run the other way; note: % is set by controls: 0 for no effect and ±100 for the full control effect; nearly all actives have a fitted effect of over 50% in size
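Fission yeast RE007 carrying one integrated HIV-1 vpr copy, seeded at OD 0.01 in PMG+AL medium with 23 nL pinned compound. Grown 24 h at 30 degrees; viability read by BacTiter-Glo luminescence after 5 min.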
SARS PLpro yeast = blocks SARS-CoV papain-like protease in a yeast assay | AID 485353 | S. cerevisiae expressing SARS-CoV PLpro, growth rescue | Potency, µM (series often up to 32.9 µM), inactives show at the highest dose activity, positive = growth rescue, most hits filed as activators | hit rate 0.19% among 330,000; note: 0% is about no effect; nearly all actives have a fitted effect of over 55% in size
Starred values were filed as active, the others as inactive. Unless noted, calls come from the whole dose curve. Potency is the fitted concentration of half-maximal effect.

What do the screens show for `Cc1ccc(C(=O)NC(C)(COc2nonc2C)COc2nonc2C)cc1`?
Pf growth 48h: 11.7µM*; NS1 inh: -4.7%; RE007 growth inh: 2.5%; SARS PLpro yeast: -1.3%

Results for COC(=O)CN1C(=S)N(Cc2ccccc2)C(=O)C1CC(=O)Nc1ccc(OC)cc1 (stereo unspecified) ?
Pf growth 48h: 4.15µM*; Pf growth 96h: 19.5%; NS1 inh: 7.4%; RE007 growth inh: 2.1%; SARS PLpro yeast: 2.8%

Results for COC(=O)c1sccc1NC(=O)Nc1ccc(F)cc1F ?
Pf growth 48h: -1.9%; Pf growth 96h: 11.7µM*; NS1 inh: -2.9%; RE007 growth inh: -18.3%; SARS PLpro yeast: -1.4%

Results for COc1ccc(-c2nn(-c3ccccc3)cc2/C=N/NS(=O)(=O)c2ccccc2)cc1 ?
Pf growth 48h: inconclusive; Pf growth 96h: 11.7µM*; NS1 inh: 24.0%; RE007 growth inh: -0.9%; SARS PLpro yeast: -3.9%

How did COc1ccc(C(=O)Nc2ccc(Cl)cc2C(=O)NCc2ccco2)cc1OC do in these assays?
Pf growth 48h: 10.4µM*; Pf growth 96h: 21.9%; NS1 inh: -52.4%; RE007 growth inh: 6.0%; SARS PLpro yeast: 3.5%

Results for COc1cccc(CN(C)C(=O)c2cccc(S(=O)(=O)N3CCN(c4ccc(F)cc4)CC3)c2)c1OC ?
Pf growth 48h: 10.4µM*; Pf growth 96h: inconclusive; RE007 growth inh: 19.9%; SARS PLpro yeast: 3.7%

What do the screens show for `CN1CCN(c2ccc3nc(-c4ccc5nc(-c6ccc(O)cc6)[nH]c5c4)[nH]c3c2)CC1`?
NS1 inh: -42.7%

Results for COc1ccc(N2C3=C(CC4=C2CCCC4=O)C(=O)CCC3)cc1 ?
Pf growth 48h: inconclusive; Pf growth 96h: 11.7µM*; NS1 inh: 25.3%; RE007 growth inh: -9.9%; SARS PLpro yeast: 3.9%

What do the screens show for `CCc1ccc(N2CC(C(=O)Nc3ccc(S(=O)(=O)NCC4CCCO4)cc3)CC2=O)cc1` (stereo unspecified)?
Pf growth 48h: 3.6%; Pf growth 96h: 15.2%; NS1 inh: 1.7%; RE007 growth inh: 6.2%; SARS PLpro yeast: 1.9%

How did O=C(N/N=C/c1cc([N+](=O)[O-])ccc1O)NC12CC3CC(CC(C3)C1)C2 do in these assays?
Pf growth 48h: -66.6%; Pf growth 96h: 3.29µM*; NS1 inh: -0.8%; RE007 growth inh: 14.6%; SARS PLpro yeast: inconclusive

How did CCn1c(O)c(N=NC(=O)Cn2ccc(C(F)(F)F)n2)c2ccccc21 do in these assays?
Pf growth 48h: 19.9%; Pf growth 96h: 0.0%; NS1 inh: -9.3%; RE007 growth inh: -8.1%; SARS PLpro yeast: -31.7%

What do the screens show for `CCCc1cc(C(=O)N/N=C/c2cccn2C)cs1`?
Pf growth 48h: -22.2%; Pf growth 96h: 2.1%; NS1 inh: -8.9%; RE007 growth inh: -1.7%; SARS PLpro yeast: 0.3%

What do the screens show for `Cc1ccc(NC(=S)Nc2cccc3cnccc23)cc1C`?
Pf growth 48h: inconclusive; Pf growth 96h: inconclusive; NS1 inh: -0.9%; RE007 growth inh: -28.7%; SARS PLpro yeast: 1.7%

How did Cn1nc([N+](=O)[O-])nc1Sc1ccc(Cl)cc1 do in these assays?
Pf growth 48h: inconclusive; Pf growth 96h: -4.7%; NS1 inh: 3.8%; RE007 growth inh: -16.9%; SARS PLpro yeast: 19.2%

Results for CCOC(=O)Nc1ccc2c(COC(=O)C(NS(=O)(=O)c3ccc(Cl)cc3)C(C)O)cc(=O)oc2c1 (stereo unspecified) ?
RE007 growth inh: 1.6%; SARS PLpro yeast: 19.3%

How did COc1cc([N+](=O)[O-])ccc1NC(=S)Nc1cccc(C(=O)O)c1 do in these assays?
Pf growth 48h: -9.7%; Pf growth 96h: 1.47µM*; NS1 inh: 13.9%; RE007 growth inh: -18.5%; SARS PLpro yeast: 6.2%

How did CCCN1C(=O)c2ccccc2NC1c1ccc(OC)c(CSc2ccccn2)c1 (stereo unspecified) do in these assays?
Pf growth 48h: inconclusive; Pf growth 96h: 10.4µM*; NS1 inh: 6.6%; RE007 growth inh: 50.2%; SARS PLpro yeast: -14.2%

Results for CN(CC(=O)N1CCN(c2ccccc2)CC1)C1CCCc2ccccc21 (stereo unspecified) ?
Pf growth 48h: -16.1%; Pf growth 96h: -8.5%; NS1 inh: 3.1%; RE007 growth inh: -6.3%; SARS PLpro yeast: -0.1%

How did Cc1cc(S(=O)(=O)Nc2ccc(C(=O)NCC(c3ccco3)N3CCCCC3)cc2)ccc1F (stereo unspecified) do in these assays?
Pf growth 48h: inconclusive; Pf growth 96h: inconclusive; RE007 growth inh: 17.1%; SARS PLpro yeast: 0.6%

What do the screens show for `O=C(Nc1cnn(Cc2c(Cl)cccc2Cl)c1)c1ccc([N+](=O)[O-])cc1`?
Pf growth 48h: inconclusive; Pf growth 96h: 13.1µM*; NS1 inh: 9.4%; RE007 growth inh: 7.0%; SARS PLpro yeast: -1.6%

Results for COc1cccc(C(=O)/C=C/c2ccc(OCC#N)c(OC)c2)c1 ?
Pf growth 48h: -25.6%; Pf growth 96h: inconclusive; NS1 inh: -3.2%; RE007 growth inh: -19.5%; SARS PLpro yeast: -4.6%

What do the screens show for `COc1cc(/C=C(/C#N)c2nc(-c3cc4ccccc4oc3=O)cs2)cc([N+](=O)[O-])c1O`?
Pf growth 48h: 2.33µM*; Pf growth 96h: inconclusive; NS1 inh: 2.5%; SARS PLpro yeast: 1.0%

Results for C=CCOc1c(Br)cc(CNc2nccs2)cc1OC ?
Pf growth 48h: inconclusive; Pf growth 96h: 0.37µM*; NS1 inh: -10.1%; RE007 growth inh: -6.3%; SARS PLpro yeast: 12.3%

Results for Clc1cccc(CN2CCN(c3ncccn3)CC2)c1Cl ?
Pf growth 48h: 19.2%; Pf growth 96h: 13.1µM*; NS1 inh: -17.8%; RE007 growth inh: 2.2%; SARS PLpro yeast: -3.7%

What do the screens show for `COc1cccc(-n2c(Cc3cc(=O)[nH]c(=O)[nH]3)nnc2SCC(=O)N2CCCCC2)c1`?
Pf growth 96h: 33.0%; NS1 inh: 8.9%; RE007 growth inh: -7.6%; SARS PLpro yeast: -4.8%

Results for COc1ccc(NS(=O)(=O)c2cccc(C(=O)NCC(c3ccccc3OC)N3CCCC3)c2)cc1 (stereo unspecified) ?
Pf growth 48h: 10.4µM*; Pf growth 96h: inconclusive; RE007 growth inh: -26.1%; SARS PLpro yeast: 5.2%

Results for COc1ccc(NC(=O)CC(C)=O)c(OC)c1 ?
Pf growth 48h: -24.2%; Pf growth 96h: inconclusive; NS1 inh: 4.6%; SARS PLpro yeast: -0.9%

Results for CCOC1=C2CN(S(=O)(=O)c3ccc(C)cc3)[C@H](c3ccccc3)C[C@@H]2N(S(=O)(=O)c2ccc(Br)cc2)[C@H](c2ccccc2)C1 ?
RE007 growth inh: 10.3%

How did C/C(=N\Nc1nc2ccccc2[nH]1)c1ccc2c(c1)OCCO2 do in these assays?
Pf growth 48h: 3.7µM*; Pf growth 96h: inconclusive; RE007 growth inh: 7.9%; SARS PLpro yeast: 3.5%
